Test systems include DU-145 prostate; K-562 leukemia; MALME-3M melanoma; MDA-MB-231 breast; RXF 393 renal; SF-268 CNS; SF-295 CNS; SF-539 CNS; UACC-257 melanoma; M14 melanoma; HCT-15 colon; HT29 colon; SNB-75 CNS; SNB-19 CNS; U251 CNS; PC-3 prostate; SK-MEL-5 melanoma; UACC-62 melanoma; LOX IMVI melanoma; SK-MEL-28 melanoma.
Assay in all cases: NCI-60 one-dose screen, 48 h (100 = growth as untreated, 0 = no growth, -100 = all killed)
Holding throughout (details): 10 µM unless noted

About 83,000 compounds went through this panel and 20% of them were active in at least one assay; those are over-represented in the sample as a whole.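 Assay: single dose, 48 h. Readout: percent growth (0 = no net growth; negative = cell death). Active: <10.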 Unmarked numbers belong to inactive results. Calls of active or inactive are those of the source.

Turning to `CCn1c(-c2cc3c([nH]c4ccccc43)c(-c3cccc(O)c3)n2)n[nH]c1=S`, the growth was 62.3% in the experiment with DU-145 prostate; 14.3% in the experiment on K-562 leukemia; 51% in the experiment on MALME-3M melanoma; 46.9% in the experiment with MDA-MB-231 breast; 8.59% (active) with RXF 393 renal; 48.3% with SF-268 CNS. For the same compound, the growth in the experiment on SF-295 CNS was 36.8%; in the experiment on SF-539 CNS, 30%; in the experiment with UACC-257 melanoma it was 41%; with M14 melanoma, 18.1%; in the experiment on HCT-15 colon, 50.2%; in the experiment on HT29 colon, -19.4% (active). The growth with SNB-75 CNS is 22.2%; in the experiment with SNB-19 CNS, 62.6%; with U251 CNS, 23.8%; in the experiment on PC-3 prostate it was 34.1%; in the experiment with SK-MEL-5 melanoma, -1.38% (active); in the experiment on UACC-62 melanoma, 43.6%. Also, the values for the growth in the experiment with LOX IMVI melanoma and with SK-MEL-28 melanoma were 32.5% and 53.6%, respectively.

Consider `O=C(Nc1ncc(Cc2cc(C(F)(F)F)ccc2Cl)s1)c1cccs1`, for which the growth was 72.7% with DU-145 prostate; 10.7% in the experiment with K-562 leukemia; 50.7% with MALME-3M melanoma; 77.8% with MDA-MB-231 breast; 42.7% in the experiment with RXF 393 renal; 63.9% in the experiment with SF-268 CNS. Besides, the growth in the experiment on SF-295 CNS was 41%; with SF-539 CNS it was 79.7%; with UACC-257 melanoma, 73.3%; in the experiment on M14 melanoma it was 49.3%; with HCT-15 colon, 21.9%; in the experiment on HT29 colon, 18.6%. Also, the growth in the experiment on SNB-75 CNS was 72%; with SNB-19 CNS, 65%; in the experiment on U251 CNS it was 42.5%; with PC-3 prostate, 50.1%; in the experiment with SK-MEL-5 melanoma it was 37.7%; in the experiment with UACC-62 melanoma it was 46.1%. For the same compound, the growth in the experiment on LOX IMVI melanoma is 58.8%; with SK-MEL-28 melanoma, 67.5%.

In the case of `C=CCn1c(SCC(=O)Nc2ccc(/C(C)=N/O)cc2)nnc1-c1cc(-c2ccc(S(N)(=O)=O)cc2)nc2ccccc12`, the growth with DU-145 prostate was 105%; with K-562 leukemia, 38.8%; with MALME-3M melanoma, 88.9%; with MDA-MB-231 breast, 74.1%; with RXF 393 renal it was 93.5%; with SF-268 CNS, 67.1%. Moreover, the growth in the experiment with SF-295 CNS is 98.4%; in the experiment with SF-539 CNS it was 64.2%; in the experiment on UACC-257 melanoma it was 92.7%; in the experiment with M14 melanoma it was 93.5%; in the experiment with HCT-15 colon it was 96.5%; in the experiment on HT29 colon, 105%. Moreover, the growth in the experiment with SNB-75 CNS was 54.2%; with SNB-19 CNS it was 70.3%; in the experiment with U251 CNS, 67.2%; in the experiment on PC-3 prostate, 80.2%; in the experiment on SK-MEL-5 melanoma, 65.6%; with UACC-62 melanoma, 69.7%. For the same compound, the growth in the experiment on LOX IMVI melanoma was 27%; with SK-MEL-28 melanoma, 93.3%.

Regarding `Clc1ccccc1-c1cnn2cc(-c3ccccc3)cnc12`, the growth in the experiment with DU-145 prostate is 87.6%; with K-562 leukemia it was 67.3%; in the experiment on MALME-3M melanoma it was 89.9%; in the experiment with MDA-MB-231 breast, 72.4%; in the experiment on RXF 393 renal it was 87.6%; with SF-268 CNS, 85.6%. The growth in the experiment on SF-295 CNS was 82.9%; in the experiment with SF-539 CNS, 81.3%; in the experiment with UACC-257 melanoma, 86.3%; in the experiment on M14 melanoma, 91.5%; in the experiment on HCT-15 colon it was 70.1%; in the experiment on HT29 colon it was 73.4%. The growth with SNB-75 CNS is 74.2%; with SNB-19 CNS it was 71%; in the experiment with U251 CNS, 82.9%; in the experiment with PC-3 prostate, 86.4%; with SK-MEL-5 melanoma, 93.2%; in the experiment on UACC-62 melanoma, 65.9%. In addition, the growth with LOX IMVI melanoma is 94.6%; in the experiment with SK-MEL-28 melanoma it was 88.3%.

As to `CN1CCN(CCCOc2cccc3nc(Nc4ccc(F)c(F)c4)ccc23)CC1`, the growth in the experiment with DU-145 prostate is 7.31% (active); in the experiment with K-562 leukemia, -41.5% (active); with MALME-3M melanoma, -64.8% (active); in the experiment with MDA-MB-231 breast it was -69.9% (active); in the experiment with RXF 393 renal it was 16.4%; in the experiment on SF-268 CNS, 26%. Moreover, the growth with SF-295 CNS was -65% (active); with SF-539 CNS, -53.5% (active); in the experiment on UACC-257 melanoma, -76.7% (active); with M14 melanoma, -78.5% (active); in the experiment with HCT-15 colon, -79.9% (active); in the experiment on HT29 colon it was -69.5% (active). For the same compound, the growth was -5.9% (active) in the experiment with SNB-75 CNS; -17.4% (active) in the experiment with SNB-19 CNS; -70.3% (active) with U251 CNS; -43.6% (active) in the experiment on PC-3 prostate; -100% (active) in the experiment with SK-MEL-5 melanoma; -75.4% (active) in the experiment with UACC-62 melanoma. The growth in the experiment on LOX IMVI melanoma is -87.7% (active); in the experiment with SK-MEL-28 melanoma, -82.3% (active).

Consider `O=C(CCSc1nnc2n(Cc3ccccc3)c(=O)c3c4c(sc3n12)CCCC4)N1CCN(c2ccccc2)CC1`, for which the growth is 111% in the experiment with DU-145 prostate; 113% in the experiment on K-562 leukemia; 95.4% in the experiment with MALME-3M melanoma; 109% in the experiment on MDA-MB-231 breast; 108% with RXF 393 renal; 93% in the experiment on SF-268 CNS. The growth in the experiment on SF-295 CNS is 96%; in the experiment with SF-539 CNS, 100%; in the experiment with UACC-257 melanoma, 101%; in the experiment with M14 melanoma, 96.2%; in the experiment on HCT-15 colon it was 96.9%; with HT29 colon, 93.7%. For the same compound, the growth with SNB-75 CNS was 93.5%; with SNB-19 CNS, 99.8%; in the experiment on U251 CNS, 106%; with PC-3 prostate, 102%; in the experiment on SK-MEL-5 melanoma, 99.9%; in the experiment with UACC-62 melanoma, 108%. Also, the growth with LOX IMVI melanoma was 100%; in the experiment with SK-MEL-28 melanoma, 87.4%.

`O=S(=O)(Oc1ccc(Br)cc1)c1ccc(Cl)cc1`: the growth in the experiment with DU-145 prostate was 93.8%; in the experiment on K-562 leukemia, 108%; with MALME-3M melanoma, 85.5%; with MDA-MB-231 breast, 117%; in the experiment with RXF 393 renal, 114%; in the experiment with SF-268 CNS it was 99.2%. Besides, the growth with SF-295 CNS was 94.6%; in the experiment on SF-539 CNS, 110%; in the experiment on UACC-257 melanoma it was 118%; with M14 melanoma, 94.3%; with HCT-15 colon, 97.6%; in the experiment on HT29 colon it was 99%. Moreover, the growth in the experiment with SNB-75 CNS was 121%; in the experiment on SNB-19 CNS, 103%; with U251 CNS, 106%; in the experiment with PC-3 prostate it was 91.7%; in the experiment with SK-MEL-5 melanoma, 101%; in the experiment with UACC-62 melanoma it was 98.6%. In addition, the growth was 95.1% in the experiment on LOX IMVI melanoma and 103% in the experiment with SK-MEL-28 melanoma.

As to `CCN(CC)CCN1C(=O)c2c(c(C)c3c(oc4ccc(OC)cc43)c2C)C1=O`, the growth was 94.1% with DU-145 prostate; 90.5% with K-562 leukemia; 91.9% in the experiment with MALME-3M melanoma; 96.3% with MDA-MB-231 breast; 82.2% with RXF 393 renal; 94.9% with SF-268 CNS. For the same compound, the growth in the experiment with SF-295 CNS is 105%; in the experiment with SF-539 CNS it was 94.1%; with UACC-257 melanoma, 101%; with M14 melanoma, 103%; in the experiment on HCT-15 colon it was 90%; in the experiment on HT29 colon, 87.5%. The growth was 116% in the experiment with SNB-75 CNS; 88% in the experiment with SNB-19 CNS; 87.3% in the experiment on U251 CNS; 90.7% with PC-3 prostate; 82.7% with SK-MEL-5 melanoma; 97% in the experiment with UACC-62 melanoma. The values for the growth in the experiment on LOX IMVI melanoma and with SK-MEL-28 melanoma were 93.3% and 91.6%, respectively.

The values above are taken from PubChem BioAssay (NCI).
